Measured values taken from publication PMC5540273 (PLoS ONE, 2017).

What follows are molecules tested on T1, IKK-beta. Conditions: concentration: 1 μM, replicates: in singlicate; n = 1.
T1 construct: gene IKBKB
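Note: KINOMEscan kinase panel screen.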

| Structure (SMILES) | %Inh [%] |
| --- | --- |
| N#Cc1ccc(-c2cc(-c3c[nH]nc3-c3ccccn3)ccn2)cc1 [GW693028] | 19 |
| CCc1ccnc(/C=C/c2n[nH]c3cc(Sc4ccccc4C(=O)NC)ccc23)c1 | 4 |
| Cc1cccc(-c2nc(Nc3ccc4ncsc4c3)c3ccccc3n2)n1 [GW867588] | 0 |
| O=C1NC(=O)C(N2CCc3ccccc32)=C1c1cccc(Cl)c1 [SB-408010] | 10 |
| NS(=O)(=O)c1cccc(-c2ccc3ncc(N4CCOCC4)nc3c2)c1 [GSK1535721] | 0 |
| CN1c2ccc(CNc3ccc(F)cc3)cc2-c2c(cnn2C)S1(=O)=O | 0 |
| Cn1ccc2ncnc(Oc3ccc(NC(=O)Nc4ccncc4)c(Cl)c3)c21 | 16 |
| COc1cc(Nc2nccc(N3CCC(NC(=O)c4cccc(NC(C)=O)c4)C3)n2)cc(OC)c1OC (stereo not drawn) [GSK1379754] | 8 |
| CSc1ccc(-c2cc3ncnc(SCC(=O)O)c3s2)cc1 | 0 |
| CC(C)(C)n1cnc2c(N)ncnc21 [SKF-97359] | 0 |
| Cc1nnc(-c2ccc(C)c(-c3ccc(C(=O)Nc4ccc(NS(C)(=O)=O)cc4)cc3)c2)o1 [GW702865] | 0 |
| COc1ccc(S(=O)(=O)NC2CCN(c3cc(C)nc(Nc4cccc(C#N)c4)n3)CC2)cc1.O=C(O)C(F)(F)F [GSK1653539] | 0 |
| Cc1c2ccc(N(C)c3ccnc(Nc4cccc(S(N)(=O)=O)c4)n3)cc2nn1Cc1ccccc1.Cl.Cl [GW787226] | 0 |
| COc1cc2c(cc1OC[C@@H](O)CO)ncc1c3ccc(C#N)cc3[nH]c21 | 35 |
| O=C(NCCCN1CCOCC1)c1cccc(Nc2nccc(Nc3ccc(Oc4ccccc4)cc3)n2)c1 [GW663929] | 0 |
| Cc1ccc(NC(=O)c2ccnc(N3CCN(C)CC3)c2)cc1-c1ccc(C(=O)NCC2CC2)cc1 [GW775604] | 0 |
| O=C(Nc1n[nH]c2cc(-c3cccc(F)c3)ccc12)C1CC1 [SB-735464] | 37 |

| Structure (SMILES) | %Inh [%] |
| --- | --- |
| COc1ccc(Nc2nccc(N3CCC(NC(=O)Nc4cccc(C(C)=O)c4)C3)n2)cc1 (stereo not drawn) [GSK1379731] | 1 |
| COCCNC(=O)c1ccc(-c2cc(C(=O)NC3CC3)cc(F)c2C)cc1 [GW868318] | 29 |
| COc1ccc(CNC(=O)NC2CCN(c3ccnc(Nc4ccc(OC)cc4)n3)C2)cc1 (stereo not drawn) [GSK1379727] | 10 |
| Nc1nccc(-c2c(-c3ccc(F)cc3)ncn2C2CCN(CC(F)(F)F)CC2)n1 [SB-236560] | 0 |
| O=C(NCCNc1ccnc(Nc2ccc(F)cc2)n1)Nc1ccccc1F [GSK1379880] | 0 |
| O=C(Nc1cccc(-c2nn3ncccc3c2-c2ccnc(Nc3cccc(C(F)(F)F)c3)n2)c1)c1c(F)cccc1F [GSK299495] | 17 |
| COc1ccc(Nc2ncc(C#N)c(Nc3ccccc3C(N)=O)n2)cc1N1CCN(C)CC1.Cl [GSK1558669] | 88 |
| O=c1cc(N2CCOCC2)nc2n(Cc3cccc4ccccc34)ccn12 [GSK2333389] | 17 |
| Fc1ccc(-c2ncn(CCCN3CCOCC3)c2-c2ccccn2)cc1 [SB-211742] | 0 |
| CN1c2ccc(NCc3ccc(F)cc3)cc2-c2c(cnn2C)S1(=O)=O | 0 |
| Nc1nc(-c2ccc3c(N)n[nH]c3c2)cc(N2CCCC2)n1 [GSK2227430] | 0 |
| [2H]C([2H])(c1cccc(C(F)(F)F)c1C)n1ccn2c(=O)nc(N3CCOCC3)cc12 [GSK2336394] | 16 |
| COc1cc2ncn(-c3cc(OCc4sccc4Cl)c(C(N)=O)s3)c2cc1OC [GSK448459] | 0 |
| COc1cc2c(cc1OCCN1CCN(C)CC1)ncc1c3ccc(C#N)cc3[nH]c21 | 29 |
| Cc1nnc(-c2ccc3occ(-c4ccc(C(C)O)cc4)c3c2)o1 (stereo not drawn) | 2 |
| Cn1cc(-c2ccc3c(c2)CCN3C(=O)Cc2ccccc2Cl)c2c(N)ncnc21 [GSK2608885] | 0 |

The molecules below were run on T2, IKK-epsilon. Conditions: concentration: 1 μM, replicates: in singlicate; n = 1.
T2 construct: gene IKBKE

| Structure (SMILES) | %Inh [%] |
| --- | --- |
| N#Cc1ccc(-c2cc(-c3c[nH]nc3-c3ccccn3)ccn2)cc1 [GW693028] | 0 |
| CCc1ccnc(/C=C/c2n[nH]c3cc(Sc4ccccc4C(=O)NC)ccc23)c1 | 14 |
| Cc1cccc(-c2nc(Nc3ccc4ncsc4c3)c3ccccc3n2)n1 [GW867588] | 4 |
| O=C1NC(=O)C(N2CCc3ccccc32)=C1c1cccc(Cl)c1 [SB-408010] | 0 |
| NS(=O)(=O)c1cccc(-c2ccc3ncc(N4CCOCC4)nc3c2)c1 [GSK1535721] | 34 |
| CN1c2ccc(CNc3ccc(F)cc3)cc2-c2c(cnn2C)S1(=O)=O | 0 |
| Cn1ccc2ncnc(Oc3ccc(NC(=O)Nc4ccncc4)c(Cl)c3)c21 | 0 |
| COc1cc(Nc2nccc(N3CCC(NC(=O)c4cccc(NC(C)=O)c4)C3)n2)cc(OC)c1OC (stereo not drawn) [GSK1379754] | 14 |
| CSc1ccc(-c2cc3ncnc(SCC(=O)O)c3s2)cc1 | 0 |
| CC(C)(C)n1cnc2c(N)ncnc21 [SKF-97359] | 0 |
| Cc1nnc(-c2ccc(C)c(-c3ccc(C(=O)Nc4ccc(NS(C)(=O)=O)cc4)cc3)c2)o1 [GW702865] | 31 |
| COc1ccc(S(=O)(=O)NC2CCN(c3cc(C)nc(Nc4cccc(C#N)c4)n3)CC2)cc1.O=C(O)C(F)(F)F [GSK1653539] | 49 |
| Cc1c2ccc(N(C)c3ccnc(Nc4cccc(S(N)(=O)=O)c4)n3)cc2nn1Cc1ccccc1.Cl.Cl [GW787226] | 2 |
| COc1cc2c(cc1OC[C@@H](O)CO)ncc1c3ccc(C#N)cc3[nH]c21 | 40 |
| O=C(NCCCN1CCOCC1)c1cccc(Nc2nccc(Nc3ccc(Oc4ccccc4)cc3)n2)c1 [GW663929] | 0 |
| Cc1ccc(NC(=O)c2ccnc(N3CCN(C)CC3)c2)cc1-c1ccc(C(=O)NCC2CC2)cc1 [GW775604] | 0 |
| O=C(Nc1n[nH]c2cc(-c3cccc(F)c3)ccc12)C1CC1 [SB-735464] | 14 |

| Structure (SMILES) | %Inh [%] |
| --- | --- |
| COc1ccc(Nc2nccc(N3CCC(NC(=O)Nc4cccc(C(C)=O)c4)C3)n2)cc1 (stereo not drawn) [GSK1379731] | 0 |
| COCCNC(=O)c1ccc(-c2cc(C(=O)NC3CC3)cc(F)c2C)cc1 [GW868318] | 4 |
| COc1ccc(CNC(=O)NC2CCN(c3ccnc(Nc4ccc(OC)cc4)n3)C2)cc1 (stereo not drawn) [GSK1379727] | 12 |
| Nc1nccc(-c2c(-c3ccc(F)cc3)ncn2C2CCN(CC(F)(F)F)CC2)n1 [SB-236560] | 54 |
| O=C(NCCNc1ccnc(Nc2ccc(F)cc2)n1)Nc1ccccc1F [GSK1379880] | 0 |
| O=C(Nc1cccc(-c2nn3ncccc3c2-c2ccnc(Nc3cccc(C(F)(F)F)c3)n2)c1)c1c(F)cccc1F [GSK299495] | 0 |
| COc1ccc(Nc2ncc(C#N)c(Nc3ccccc3C(N)=O)n2)cc1N1CCN(C)CC1.Cl [GSK1558669] | 93.8 |
| O=c1cc(N2CCOCC2)nc2n(Cc3cccc4ccccc34)ccn12 [GSK2333389] | 0 |
| Fc1ccc(-c2ncn(CCCN3CCOCC3)c2-c2ccccn2)cc1 [SB-211742] | 0 |
| CN1c2ccc(NCc3ccc(F)cc3)cc2-c2c(cnn2C)S1(=O)=O | 0 |
| Nc1nc(-c2ccc3c(N)n[nH]c3c2)cc(N2CCCC2)n1 [GSK2227430] | 40 |
| [2H]C([2H])(c1cccc(C(F)(F)F)c1C)n1ccn2c(=O)nc(N3CCOCC3)cc12 [GSK2336394] | 13 |
| COc1cc2ncn(-c3cc(OCc4sccc4Cl)c(C(N)=O)s3)c2cc1OC [GSK448459] | 0 |
| COc1cc2c(cc1OCCN1CCN(C)CC1)ncc1c3ccc(C#N)cc3[nH]c21 | 70 |
| Cc1nnc(-c2ccc3occ(-c4ccc(C(C)O)cc4)c3c2)o1 (stereo not drawn) | 3 |
| Cn1cc(-c2ccc3c(c2)CCN3C(=O)Cc2ccccc2Cl)c2c(N)ncnc21 [GSK2608885] | 37 |
